According to PubChem BioAssay (NCI):
Compounds without any hit were thinned out: in the full panel of roughly 79,000, 15% have a hit. Unmarked numbers belong to inactive results. The source made the active and inactive calls. No stated cut-off is given here; in the data, active means growth inhibition above about 70%; inactive means the rest.

Key:
[1] = NCI Yeast Anticancer Drug Screen. Data for the rad50 strain (AID 155);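 further: 0% = growth of vehicle-only cultures of the same strain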; settings: S. cerevisiae rad50 strain growth inhibition, active compounds read high
Procedure, shortened: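 Genetically altered yeast (DNA repair pathway); compound treatment; growth inhibition vs vehicle ctrl.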

[2] = NCI Yeast Anticancer Drug Screen. Data for the mec2-1 strain (AID 157); settings: S. cerevisiae mec2-1 strain, active compounds read high
Procedure, shortened: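 Readout is yeast growth inhibition, normalised to vehicle-treated controls, in the mec2-1 strain exposed to compound.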

[3] = NCI Yeast Anticancer Drug Screen. Data for the sgs1 mgt1 strain (AID 161);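 further: 0% = growth of cultures given vehicle only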; settings: S. cerevisiae sgs1 mgt1 strain, active compounds read high
Procedure, shortened: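 Compounds are added to genetically altered yeast, and growth is compared with cultures given vehicle alone to give percent inhibition.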

[4] = NCI Yeast Anticancer Drug Screen. Data for the cln2 rad14 strain (AID 165);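 further: 0% = growth equal to vehicle treated cultures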; settings: S. cerevisiae cln2 rad14 strain, active compounds read high
Procedure, shortened: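 Relative to vehicle controls, growth inhibition of compound-treated cln2 rad14 yeast was recorded.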

[5] = NCI Yeast Anticancer Drug Screen. Data for the bub3 strain (AID 167); settings: S. cerevisiae bub3 mutant strain, active compounds read high
Procedure, shortened: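 Yeast carrying a defined mutation is treated with each compound, and growth is compared with that of vehicle-exposed cells to give inhibition.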

[6] = NCI Yeast Anticancer Drug Screen. Data for the mlh1 rad18 strain (AID 175); settings: S. cerevisiae mlh1 rad18 strain growth inhibition, active compounds read high
Procedure, shortened: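 Test agents were incubated with a yeast strain of defined genotype (DNA damage repair defect). Inhibition of growth was derived by comparison with vehicle-exposed cultures.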

[7] = at 5.0 µM (retest, dose inferred, filed as 0.5)
[8] = at 50.0 µM (retest, dose inferred, filed as 5.0)

Row | SMILES | growth inhibition [1, 7] | growth inhibition [1, 8] | growth inhibition ([1]; at 50.0 µM) | growth inhibition [2, 7] | growth inhibition [2, 8] | growth inhibition ([2]; at 50.0 µM) | growth inhibition [3, 7] | growth inhibition [3, 8] | growth inhibition ([3]; at 50.0 µM) | growth inhibition [4, 7] | growth inhibition [4, 8] | growth inhibition ([4]; at 50.0 µM) | growth inhibition [5, 7] | growth inhibition [5, 8] | growth inhibition ([5]; at 50.0 µM) | growth inhibition [6, 7] | growth inhibition [6, 8] | growth inhibition ([6]; at 50.0 µM)
1 | C[C@]12CC[C@H](O)C[C@@H]1CC[C@@H]1[C@@H]2CC[C@]2(C)[C@@H](c3cc(C(F)(F)F)n[nH]3)CC[C@@H]12 | 12% | 94% (active) | 89.8% (active) | 3% | 86% (active) | 61.6% | 10% | 90% (active) | 63% | 7% | 92% (active) | 68.9% | -3% | 85% (active) | 84.3% (active) | 12% | 96% (active) | 88.7% (active)
2 | CCC(C1SC(=S)NC1=O)C1SC(=S)NC1=O (stereo not given) | 3% | 13% | 99.3% (active) | -1% | 29% | 99.6% (active) | 10% | 41% | 99.4% (active) | -9% | -2% | 82.9% (active) | -4% | 6% | 99.5% (active) | -1% | 35% | 99% (active)
3 | OCc1c(-c2cccc3ccccc23)sc(-c2cccc3ccccc23)c1CO | 59% | 74% (active) | 90% (active) | 20% | 85% (active) | 92.8% (active) | 44% | 56% | 86.8% (active) | 63% | 81% (active) | 86.6% (active) | 39% | 82% (active) | 86.5% (active) | 65% | 70% (active) | 88.4% (active)
4 | CCn1c2ccccc2c2ccc(C3C(C(=O)OC)=C(C)NC(C)=C3C(=O)OC)cc21 | -3% | 8% | 79.4% (active) | -14% | 14% | 76% (active) | -2% | 9% | 80.8% (active) | -14% | 26% | 83.2% (active) | -6% | 15% | 85% (active) | 1% | 8% | 85% (active)
5 | N#CC(CCCCl)(c1ccccc1)c1ccccc1 | 2% | 33% | 86.8% (active) | 3% | 32% | 84% (active) | 4% | 51% | 88.5% (active) | 0% | -3% | 41.8% | -1% | 22% | 67% | 15% | 69% | 92.2% (active)
